In the library only some 6.2% were active in any assay of this set; here they are far more common.
S2 tox: viability counter-screen for ATXN expression inhibitors. S2 cells (HEK-293 line with an ATXN2-luciferase reporter) viability, CellTiter-Fluor protease fluorescence, 24 h. Potency, µM (titrated, usually from 56.7 µM), hits mostly cytotoxic. 400,000 compounds, 0.49% hits; also: nearly all actives have a fitted effect of over 40% in size
HT1080NT lethal: kills 2HG-producing HT-1080-NT fibrosarcoma cells. HT-1080-NT fibrosarcoma viability, CellTiter-Glo ATP luminescence, 48 h. Potency, µM (highest dose often 46.1 µM), without a hit: top-dose activity, negative = less viability, hits mostly cytotoxic. 360,000 compounds, 1.6% hits;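 also: NT is the 2HG producing partner of a matched IDH1 knockdown line; 0% = DMSO-treated cells and -100% = media-only wells without cells; nearly all actives have a fitted effect of over 55% in size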
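Compounds were tested in concentration-response format on HT-1080-NT cells for 48 hours at 37 degrees C. Cell viability came from CellTiter-Glo luminescence; curves were classified by r2, response magnitude and activity.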
ATXN2 expr inh: reduces ATXN2 reporter expression in HEK-293 cells; HEK-293 ATXN2-luciferase reporter, luminescence, 24 h; Potency, µM (top dose mostly 57 µM), for inactives: at the top dose activity change, negative = inhibition, usual class: inhibitors; 360,000 compounds, 0.72% hits; AID 1745845; also: % is scaled to controls: 0 for no effect and ±100 for the full control effect; nearly all actives have a fitted effect of over 55% in size
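qHTS (up to 57 uM final) was run with 24 h compound exposure of reporter cells at 37 °C. Each well was multiplexed: SteadyGlo luminescence measured ATXN2-luciferase expression after a fluorogenic Gly-Phe-AFC viability readout (25 uM final).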
HT1080 IDH1KD tx: kills HT-1080 cells with IDH1 knockdown; HT-1080 IDH1 knockdown viability, ATP luminescence, 48 h; Potency, µM (top dose mostly 46.1 µM), without a hit: at the highest dose activity, negative = toxicity, actives largely listed as cytotoxic; 360,000 compounds, 2% hits; AID 686971;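 also: 0% = DMSO wells and -100% = cell-free medium wells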
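Luminescent ATP read-out (CellTiter-Glo, 10 min at room temperature) after 48 h compound exposure at 37 °C gave viability of IDH1-knockdown HT-1080 cells. Activity was normalised to DMSO and cell-free wells, then fitted as concentration-response curves.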
KB-3-1 cytotox: kills parental KB-3-1 adenocarcinoma cells | AID 1347075 | 400,000 compounds, 1.4% hits | KB-3-1 viability, CellTiter-Glo ATP luminescence, 72 h | Potency, µM (titrated, usually from 46.1 µM), actives largely listed as cytotoxic; also: % is scaled to controls: 0 for no effect and ±100 for the full control effect; nearly all actives have a fitted effect of over 60% in size
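Viability of parental KB-3-1 cells, measured by CellTiter-Glo luminescence, followed a 72 h incubation at 37 °C with pinned compounds in phenol-red-free DMEM containing 10% FBS.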
KB-V1 MDR tox: kills drug-selected multidrug resistant KB-V1 cells. KB-V1 MDR cells viability, CellTiter-Glo, 72 h. Potency, µM (series often up to 46.1 µM), most hits filed as cytotoxic. 400,000 compounds, 3.4% hits; also: % is scaled to controls: 0 for no effect and ±100 for the full control effect; nearly all actives have a fitted effect of over 60% in size
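Cytotoxicity toward P-gp-expressing KB-V1 cells was determined as loss of CellTiter-Glo luminescence after 72 h at 37 degrees C. Compounds were tested in quantitative HTS format across a concentration range, with curves fitted to normalized data.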
* hit, by the source's call; i = inactive; ? = inconclusive; · = not tested or not shown; [ ] = dose if it differs, or a comment. Calls follow the shape of the dose curve; as a rule, active = well fitted curve in the direction sought with a large enough effect; inconclusive = small, poorly fitted or top-dose-only effect, or another doubt; inactive = no such curve, though single readings can be large; an effect the other way counts as inactive or inconclusive. Potency is read from the fitted curve at half-maximal effect.

SMILES | S2 tox | HT1080NT lethal | ATXN2 expr inh | HT1080 IDH1KD tx | KB-3-1 cytotox | KB-V1 MDR tox
CCOC(=O)c1c(NC(=O)c2ccco2)sc2c1CCCCC2 | i | 2.5% | 93.1% | 4.3% | i | i
CCCOC(=O)c1ccc(-n2nnnc2SCC(=O)N2CCCCC2)cc1 | i | -7.3% | -14.0% | -17.4% | i | i
CO[C@@H]1CN(C)C(=O)c2ccc(NC(=O)C3CCCC3)cc2OC[C@@H](C)N(Cc2ccc(F)cc2)C[C@H]1C | · | -18.8% | · | -21.5% | ? | 23.1µM*
Cc1cccc2cc(CN(Cc3cccs3)S(=O)(=O)c3ccc4c(c3)OCCO4)c(=O)[nH]c12 | i | -2.0% | -1.1% | -18.7% | ? | 5.17µM*
CCN(CC)S(=O)(=O)c1ccc(N2CCOCC2)c(NC(=O)c2cccc3c(=O)c(C)c(-c4ccccc4)oc23)c1 | i | -18.6% | · | 1.6% | i | 20.6µM*
COc1ccccc1CN(C)CC(=O)c1c(C)[nH]c2ccccc12 | · | · | · | · | i | i
COc1ccccc1-n1cc(CN2CCc3onc(-c4ccc(Br)cc4)c3C2=O)nn1 | · | -22.4% | · | -21.9% | i | ?
COc1ccc(Cn2cc(CN3CCc4onc(-c5ccc(Br)cc5)c4C3=O)nn2)cc1 | · | ? | · | ? | ? | 20.6µM*
COc1ccc(CC(N)c2csc(Nc3ccccn3)n2)cc1 (centres undefined) | ? | -9.3% | ? | ? | i | i
COc1ccc(CN2CCC3(CCC(CNC(=O)c4ccnn4C)O3)CC2)c(C)c1C (centres undefined) | i | · | · | · | · | ·
Cn1cc(S(C)=O)c(=O)c2ccc(F)cc21 (centres undefined) | i | · | 8.1% | · | · | ·
CC(C)N(C(=O)N1CCC(c2nc(-c3ccncc3)no2)CC1)C(C)C | i | -16.3% | -7.0% | -24.4% | ? | 10.3µM*
COc1ccc(S(=O)(=O)Nc2ccccc2C(=O)Nc2nc(-c3ccc(F)cc3)cs2)cc1OC | i | ? | ? | ? | ? | 14.6µM*
O=C(Nc1ccc(OC(F)F)cc1)c1nc(SCc2ccccc2F)ncc1Cl | · | · | · | · | i | i
COc1ccc(-n2c(CNC(=O)c3cccc(OC)c3OC)nnc2SC)cc1 | i | · | · | · | · | ·
Cc1cccc(NC(=O)c2ccc(N3CCOCC3)c([N+](=O)[O-])c2)n1 | i | 5.8% | 33.3% | 5.7% | i | ?
CC(C)C[C@H](NC(=O)c1nc[nH]c1C(=O)NCc1ccc(CNC(=O)OC(C)(C)C)cc1)C(=O)OC(C)(C)C | ? | -10.7% | -17.7% | ? | i | ?
O=C(CN(Cc1ccccc1)S(=O)(=O)c1ccccc1)N/N=C/c1ccc([N+](=O)[O-])cc1 | ? | -27.1% | -19.4% | -29.8% | i | 2.06µM*
CC(C)Nc1nnc(SCC(=O)Nc2ccc3c(c2)C(=O)c2ccccc2C3=O)s1 | i | -11.1% | -4.2% | ? | ? | 10.3µM*
CC(=O)N(C)c1ccc(OCC(O)Cn2c3ccc(Cl)cc3c3cc(Cl)ccc32)cc1 (centres undefined) | ? | -16.2% | ? | ? | 20.6µM* | 20.6µM*
CCOC(=O)Cn1c(=O)oc2cc(S(=O)(=O)NCc3ccc(F)cc3)ccc21 | · | · | · | · | i | ?
Cc1c(N2C(=O)/C(=C\c3ccccc3O)SC2=S)c(=O)n(-c2ccccc2)n1C | i | -5.9% | -19.8% | 4.1% | i | i
Cc1sc2c(c1C)c(=O)n(Cc1ccccc1)c(=O)n2CC(=O)Nc1cccc(Cl)c1 | i | · | -9.1% | · | i | ?
CCOC(=O)Cc1c(C)nc2cc(-c3ccc(C(C)(C)C)cc3)nn2c1C | i | · | 5.2% | · | i | i
COc1cccc(/C=C2/CCC(CN(C)C)C2=O)c1 (centres undefined) | · | ? | 13.4µM* | ? | ? | ?
CN(C)c1ccc(C(CNC(=O)c2ccccc2)N2CCc3ccccc32)cc1 (centres undefined) | · | · | · | · | i | i
Cc1nc(-c2ccc(F)cc2)c(CC(=O)N(C)CC(=O)Nc2ccc(Cl)c(C(F)(F)F)c2)s1 | i | ? | ? | 16.4µM* | i | i

Assay outcomes from PubChem BioAssay.
